Holding throughout (assay): DAPPL (digital affinity profiling via proximity ligation, sequencing); 10 mM Tris-HCl pH 7.5, 50 mM NaCl, 1 mM DTT, 4% glycerol, room temperature, 30 min; GST-TFs on glutathione beads, 16-mer random dsDNA library, 0.1% formaldehyde crosslink after washing; high values mean tight binding
Holding throughout (conditions): protein: recombinant; tags: N-terminal GST; dsDNA, one strand shown

For one experiment, the target named is T1, FLI1 (Homo sapiens, UniProt Q01543 1-452).
T1 sequence: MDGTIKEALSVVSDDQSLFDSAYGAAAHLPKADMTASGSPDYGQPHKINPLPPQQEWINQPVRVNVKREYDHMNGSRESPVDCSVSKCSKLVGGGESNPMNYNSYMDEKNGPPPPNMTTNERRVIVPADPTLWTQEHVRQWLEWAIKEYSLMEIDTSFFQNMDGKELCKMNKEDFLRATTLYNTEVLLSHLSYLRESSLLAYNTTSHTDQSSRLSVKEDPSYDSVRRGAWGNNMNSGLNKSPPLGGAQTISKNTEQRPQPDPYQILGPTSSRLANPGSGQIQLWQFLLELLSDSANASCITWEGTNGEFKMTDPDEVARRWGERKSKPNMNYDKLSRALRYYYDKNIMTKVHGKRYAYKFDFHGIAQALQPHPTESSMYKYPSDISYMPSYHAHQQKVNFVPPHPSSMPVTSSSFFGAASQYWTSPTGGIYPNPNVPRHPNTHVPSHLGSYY
The essentials: (§1)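 A tag-only sample was pooled with DNA-barcoded human transcription factors that had been expressed in yeast as GST fusions and captured on glutathione beads. The pools were incubated for 30 min at room temperature with 200 nmole of a random double-stranded 16-mer DNA library in Tris/NaCl/DTT/glycerol buffer, then washed, crosslinked with 0.1% formaldehyde, proximity-ligated (BsaI/T4 ligase, 1 h, 37 °C), PCR-amplified and sequenced on an Illumina NextSeq500. Binding signal is each hexamer's read frequency for a factor divided by its frequency for the tag-only sample.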

Another experiment deals with T2, ELK1 (Homo sapiens, UniProt P19419 1-428).
T2 sequence: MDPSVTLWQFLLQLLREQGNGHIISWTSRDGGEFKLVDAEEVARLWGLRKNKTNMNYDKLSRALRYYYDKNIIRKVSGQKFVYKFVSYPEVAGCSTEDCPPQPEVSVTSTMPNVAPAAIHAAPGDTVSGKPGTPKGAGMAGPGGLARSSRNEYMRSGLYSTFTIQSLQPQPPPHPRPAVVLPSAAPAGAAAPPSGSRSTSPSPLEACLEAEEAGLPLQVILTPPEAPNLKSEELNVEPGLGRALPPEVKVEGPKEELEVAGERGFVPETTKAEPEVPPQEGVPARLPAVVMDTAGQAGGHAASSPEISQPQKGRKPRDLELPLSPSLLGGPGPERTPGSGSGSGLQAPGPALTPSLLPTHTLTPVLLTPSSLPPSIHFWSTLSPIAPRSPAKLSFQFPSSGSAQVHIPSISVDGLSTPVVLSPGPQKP
In short, it runs like this: as §1

The target of another experiment is T3, GABPA (Homo sapiens, UniProt Q06546 1-454).
T3 sequence: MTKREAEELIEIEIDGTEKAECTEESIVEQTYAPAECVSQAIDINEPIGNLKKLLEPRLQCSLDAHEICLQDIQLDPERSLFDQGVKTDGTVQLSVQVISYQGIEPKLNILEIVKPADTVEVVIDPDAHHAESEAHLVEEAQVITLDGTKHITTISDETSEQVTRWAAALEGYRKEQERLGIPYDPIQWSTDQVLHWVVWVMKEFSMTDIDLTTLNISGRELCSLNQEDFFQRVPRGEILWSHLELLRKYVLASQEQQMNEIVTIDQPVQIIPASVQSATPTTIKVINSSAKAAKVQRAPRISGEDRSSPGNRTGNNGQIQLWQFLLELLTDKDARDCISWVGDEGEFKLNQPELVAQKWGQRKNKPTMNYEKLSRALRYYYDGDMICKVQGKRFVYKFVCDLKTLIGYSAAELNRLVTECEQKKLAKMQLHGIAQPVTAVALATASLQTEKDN
The essentials: as §1

The next experiment deals with T4, ERG (Homo sapiens, UniProt P11308 1-479).
T4 sequence: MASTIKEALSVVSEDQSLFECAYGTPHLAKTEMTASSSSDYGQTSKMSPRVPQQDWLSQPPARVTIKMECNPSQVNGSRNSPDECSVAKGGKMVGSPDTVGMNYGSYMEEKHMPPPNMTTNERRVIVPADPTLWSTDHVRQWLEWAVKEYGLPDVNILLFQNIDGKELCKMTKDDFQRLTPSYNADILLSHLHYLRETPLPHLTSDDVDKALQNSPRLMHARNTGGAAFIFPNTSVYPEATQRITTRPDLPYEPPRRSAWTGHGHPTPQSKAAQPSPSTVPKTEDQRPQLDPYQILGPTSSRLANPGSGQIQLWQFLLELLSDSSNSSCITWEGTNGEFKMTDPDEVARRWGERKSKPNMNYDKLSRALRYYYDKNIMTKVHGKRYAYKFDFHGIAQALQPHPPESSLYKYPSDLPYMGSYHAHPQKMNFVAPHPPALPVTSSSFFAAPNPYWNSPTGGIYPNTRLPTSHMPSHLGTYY
In short, it runs like this:
as §1

The next experiment deals with ELF1 (Homo sapiens, UniProt P32519 1-619). In short, it runs like this:
as §1

For another experiment, the target named is T5, EHF (Homo sapiens, UniProt Q9NZC4 1-300).
T5 sequence: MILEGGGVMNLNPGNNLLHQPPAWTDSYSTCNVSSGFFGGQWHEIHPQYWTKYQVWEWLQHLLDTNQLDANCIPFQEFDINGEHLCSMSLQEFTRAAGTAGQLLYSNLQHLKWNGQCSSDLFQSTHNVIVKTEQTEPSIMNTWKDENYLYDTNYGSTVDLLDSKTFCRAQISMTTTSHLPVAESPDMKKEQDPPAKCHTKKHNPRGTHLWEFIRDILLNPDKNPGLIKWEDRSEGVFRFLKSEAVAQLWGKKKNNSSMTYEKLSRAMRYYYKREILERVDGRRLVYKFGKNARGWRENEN
The essentials: as §1

For the next experiment, the target named is SPI1 (Homo sapiens, UniProt P17947 1-270). In short, it runs like this: as §1
In a further experiment the target is SPIB (Homo sapiens, UniProt Q01892 1-262). In short, it runs like this:
as §1

For another experiment, the target named is T6, ELK3 (Homo sapiens, UniProt P41970 1-407).
T6 sequence: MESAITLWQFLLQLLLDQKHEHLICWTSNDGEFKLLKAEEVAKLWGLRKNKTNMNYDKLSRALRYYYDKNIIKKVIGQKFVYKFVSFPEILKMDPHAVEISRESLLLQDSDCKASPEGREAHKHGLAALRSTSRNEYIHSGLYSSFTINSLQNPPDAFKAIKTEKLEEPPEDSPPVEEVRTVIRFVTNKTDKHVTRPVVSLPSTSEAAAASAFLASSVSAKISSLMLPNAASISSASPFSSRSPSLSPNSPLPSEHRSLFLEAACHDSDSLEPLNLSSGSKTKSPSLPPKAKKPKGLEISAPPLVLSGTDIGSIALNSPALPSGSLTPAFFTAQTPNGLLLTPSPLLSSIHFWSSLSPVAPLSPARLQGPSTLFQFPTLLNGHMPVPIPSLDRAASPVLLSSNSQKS
The essentials:
as §1

Chain of ELF1 (P32519 whole entry): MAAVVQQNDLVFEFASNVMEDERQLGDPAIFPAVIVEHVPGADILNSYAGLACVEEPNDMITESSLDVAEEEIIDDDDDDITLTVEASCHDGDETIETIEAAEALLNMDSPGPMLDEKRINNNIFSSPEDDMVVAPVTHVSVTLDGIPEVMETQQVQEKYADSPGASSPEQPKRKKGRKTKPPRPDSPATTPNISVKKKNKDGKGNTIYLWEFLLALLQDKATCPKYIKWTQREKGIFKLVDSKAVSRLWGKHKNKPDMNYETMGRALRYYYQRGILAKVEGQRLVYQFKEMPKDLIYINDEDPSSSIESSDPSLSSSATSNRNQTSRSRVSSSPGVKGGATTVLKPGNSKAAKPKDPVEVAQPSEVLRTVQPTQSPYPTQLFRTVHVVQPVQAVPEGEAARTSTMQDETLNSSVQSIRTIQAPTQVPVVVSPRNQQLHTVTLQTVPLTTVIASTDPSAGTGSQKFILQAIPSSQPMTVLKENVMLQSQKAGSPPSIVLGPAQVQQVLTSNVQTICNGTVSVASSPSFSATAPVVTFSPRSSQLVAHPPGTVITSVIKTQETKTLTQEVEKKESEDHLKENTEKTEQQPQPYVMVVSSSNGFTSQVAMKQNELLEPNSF
Chain of SPIB (Q01892 whole entry): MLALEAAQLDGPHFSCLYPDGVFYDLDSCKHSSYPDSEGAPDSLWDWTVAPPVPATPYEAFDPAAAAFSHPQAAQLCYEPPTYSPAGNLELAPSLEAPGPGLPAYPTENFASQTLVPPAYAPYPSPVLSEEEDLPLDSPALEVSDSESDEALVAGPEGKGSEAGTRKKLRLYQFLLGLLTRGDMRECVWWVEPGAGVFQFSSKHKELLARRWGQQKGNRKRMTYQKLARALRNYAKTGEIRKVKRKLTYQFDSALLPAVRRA

For ATCCTG, the binding signal with FLI1 is 1.38 fold enrichment (6-mer frequency, TF over GST control); with ELK1 it was 1.43 fold enrichment (6-mer frequency, TF over GST control); with GABPA, 1.34 fold enrichment (6-mer frequency, TF over GST control); with ERG, 1.62 fold enrichment (6-mer frequency, TF over GST control); with ELF1, 1.36 fold enrichment (6-mer frequency, TF over GST control); with EHF it was 1.41 fold enrichment (6-mer frequency, TF over GST control). For the same sequence, the binding signal in the experiment with SPI1 was 1.4 fold enrichment (6-mer frequency, TF over GST control); with SPIB, 1.55 fold enrichment (6-mer frequency, TF over GST control); with ELK3, 1.5 fold enrichment (6-mer frequency, TF over GST control).
In the case of TCTTAG, the binding signal in the experiment with FLI1 was 1.22 fold enrichment (6-mer frequency, TF over GST control); with ELK1, 1.21 fold enrichment (6-mer frequency, TF over GST control); in the experiment with GABPA, 1.22 fold enrichment (6-mer frequency, TF over GST control); in the experiment with ERG it was 1.15 fold enrichment (6-mer frequency, TF over GST control); in the experiment with ELF1 it was 1.25 fold enrichment (6-mer frequency, TF over GST control); with EHF it was 1.21 fold enrichment (6-mer frequency, TF over GST control). Also, the binding signal with SPI1 is 1.13 fold enrichment (6-mer frequency, TF over GST control); with SPIB, 1.09 fold enrichment (6-mer frequency, TF over GST control); with ELK3, 1.11 fold enrichment (6-mer frequency, TF over GST control).
TCCACA: the binding signal with FLI1 was 1.3 fold enrichment (6-mer frequency, TF over GST control); with ELK1, 1.27 fold enrichment (6-mer frequency, TF over GST control); in the experiment with GABPA, 1.26 fold enrichment (6-mer frequency, TF over GST control); in the experiment with ERG, 1.19 fold enrichment (6-mer frequency, TF over GST control); with ELF1, 1.23 fold enrichment (6-mer frequency, TF over GST control); with EHF, 1.25 fold enrichment (6-mer frequency, TF over GST control). Moreover, the binding signal was 1.28 fold enrichment (6-mer frequency, TF over GST control) with SPI1; 1.14 fold enrichment (6-mer frequency, TF over GST control) in the experiment with SPIB; 1.35 fold enrichment (6-mer frequency, TF over GST control) with ELK3.
Take GAATGT: the binding signal was 1.14 fold enrichment (6-mer frequency, TF over GST control) with FLI1; 1.11 fold enrichment (6-mer frequency, TF over GST control) with ELK1; 1.12 fold enrichment (6-mer frequency, TF over GST control) in the experiment with GABPA; 1.08 fold enrichment (6-mer frequency, TF over GST control) in the experiment with ERG; 1.03 fold enrichment (6-mer frequency, TF over GST control) in the experiment with ELF1; 1.13 fold enrichment (6-mer frequency, TF over GST control) with EHF. The binding signal with SPI1 was 1.07 fold enrichment (6-mer frequency, TF over GST control); with SPIB, 1.12 fold enrichment (6-mer frequency, TF over GST control); with ELK3, 1.06 fold enrichment (6-mer frequency, TF over GST control).
Turning to GTAAAC, the binding signal in the experiment with FLI1 is 1.16 fold enrichment (6-mer frequency, TF over GST control); with ELK1, 1.26 fold enrichment (6-mer frequency, TF over GST control); in the experiment with GABPA it was 1.26 fold enrichment (6-mer frequency, TF over GST control); with ERG it was 1.19 fold enrichment (6-mer frequency, TF over GST control); in the experiment with ELF1 it was 1.17 fold enrichment (6-mer frequency, TF over GST control); with EHF, 1.25 fold enrichment (6-mer frequency, TF over GST control). Further, the binding signal was 1.25 fold enrichment (6-mer frequency, TF over GST control) with SPI1; 1.25 fold enrichment (6-mer frequency, TF over GST control) with SPIB; 1.25 fold enrichment (6-mer frequency, TF over GST control) with ELK3.
For ATAACA, the binding signal in the experiment with FLI1 was 1.2 fold enrichment (6-mer frequency, TF over GST control); in the experiment with ELK1, 1.29 fold enrichment (6-mer frequency, TF over GST control); in the experiment with GABPA it was 1.22 fold enrichment (6-mer frequency, TF over GST control); with ERG, 1.25 fold enrichment (6-mer frequency, TF over GST control); in the experiment with ELF1, 1.28 fold enrichment (6-mer frequency, TF over GST control); with EHF, 1.19 fold enrichment (6-mer frequency, TF over GST control). In addition, the binding signal in the experiment with SPI1 was 1.16 fold enrichment (6-mer frequency, TF over GST control); with SPIB, 1.33 fold enrichment (6-mer frequency, TF over GST control); in the experiment with ELK3 it was 1.24 fold enrichment (6-mer frequency, TF over GST control).
ACTCCG: the binding signal is 1.48 fold enrichment (6-mer frequency, TF over GST control) with FLI1; 1.5 fold enrichment (6-mer frequency, TF over GST control) in the experiment with ELK1; 1.58 fold enrichment (6-mer frequency, TF over GST control) with GABPA; 1.43 fold enrichment (6-mer frequency, TF over GST control) with ERG; 1.48 fold enrichment (6-mer frequency, TF over GST control) with ELF1; 1.42 fold enrichment (6-mer frequency, TF over GST control) in the experiment with EHF. The binding signal with SPI1 was 1.45 fold enrichment (6-mer frequency, TF over GST control); with SPIB it was 1.44 fold enrichment (6-mer frequency, TF over GST control); in the experiment with ELK3, 1.56 fold enrichment (6-mer frequency, TF over GST control).

The values above are taken from article PMC7862700, “An all-to-all approach to the identification of sequence-specific readers for epigenetic DNA modifications on cytosine”.
